Reference: PubChem BioAssay (EPA / NIEHS)
Inconclusive results are not listed. Active and inactive are the calls of the source. The calls were made as follows, unless noted: active = hit-call score of the fitted dose curve at least 0.9, where 1 is the maximum; inconclusive = response in the unintended direction; inactive = score below 0.9.

Columns and labels:
[1] = STM_H9_CystineISnorm_perc: Stemina devTOX quickPredict H9 human embryonic stem cell (hESC)-based Assay for Cystine (CYSS) Metabolite Biomarker, Normalized (AID 2283713; active = hit-call score of the fitted dose curve at least 0.9, where 1 is the maximum; inactive = score below 0.9)
In short: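 Secreted cystine was measured by UPLC-HRMS in H9 hESC medium after 72h compound exposure with 24-hourly replenishment. Values are standard-normalized areas relative to 0.1% DMSO.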

[2] = CEETOX_H295R_MTT_cell_viability: Viability Assessment in the CeeTox HT-H295R MTT Assay (AID 2283718; active = hit-call score of the fitted dose curve at least 0.9, where 1 is the maximum; inactive = score below 0.9)
In short: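 Human H295R adrenal cells, prestimulated 48 h with 10 uM forskolin, were exposed 48 h to chemicals in 0.1% DMSO. Viability was measured in the same wells by MTT (0.5 mg/ml, 4 h, 37 C), absorbance 570/650 nm, as percent of controls.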

[3] = STM_H9_OrnCyssISnorm_ratio: Stemina devTOX quickPredict H9 human embryonic stem cell (hESC)-based Assay for Ornithine (ORN):Cystine (CYSS) Ratio (AID 2283714)
In short: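 Undifferentiated H9 hESCs exposed 72 h, media and compound replaced every 24 h; final 24-h conditioned media deproteinized and analysed by UPLC-HRMS against C13 spike-ins. Value is the internal-standard-normalized ORN/CYSS ratio versus 0.1% DMSO.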

[4] = Tanguay_ZF_120hpf_ActivityScore_legacy: (Legacy) Oregon State University Tanguay Lab 120 Hour Post-fertilization zebrafish Assay Score for Activity (AID 2283742);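 as to AC50: dechorionated Tropical 5D wild-type zebrafish embryos held singly per well; static exposure from 6 hpf until 120 hpf at 28 °C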
In short: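 Dechorionated Tropical 5D embryos, one per well from 6 hpf, statically exposed to 120 hpf at 28 °C in 0.64% DMSO. Mortality and malformations scored binary by brightfield microscopy; activity score combines 18 endpoints, fitted positively versus DMSO.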

[5] = ArunA_CellTiter_hNC: Viability Assessment in the ArunA Biomedical's Oris Neural Crest (hNC) Cell Migration Assay (AID 2283752)
In short: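 Viability of embryonic neural crest stem cells from the H9 line is scored 72 h after dosing, with DMSO as negative control and baseline. A drop in CellTiter Aqueous One signal indicates cytotoxicity.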

[6] = ArunA_CellTiter_hNP: Viability Assessment in the ArunA Biomedical's Oris Neural Crest (hNC) Cell Migration Assay (AID 2283753)
In short: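 H9-derived hNP1 neuroprogenitors, 60,000/well on Matrigel, cultured 16 h, then 72 h chemical exposure in test medium. Cell titer via CellTiter Aqueous One; positive-direction fit vs DMSO.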

[7] = ArunA_Migration_hNC: ArunA Biomedical's Oris Neural Crest (hNC) Cell Migration Assay (AID 2283755)
In short: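 Human H9-derived neural crest stem cells, 60,000/well on Matrigel, 16 h at 37C, then 72 h chemical exposure after seeding-stopper removal. Migration into detection zone read as calcein-AM fluorescence (ex494/em517), relative to DMSO.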

[8] = ArunA_NOG_NucleusCount: ArunA Biomedical's Neurite Outgrowth (NOG) Assay for Nucleus Count (AID 2283756)
In short: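 Human H9-derived differentiated neurons were exposed for 48 h right after seeding. Hoechst-stained nuclei gated by size and intensity were counted by automated high-content imaging as viable neurons. Loss of signal vs DMSO.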

## CSc1nnc(C(C)(C)C)c(=O)n1N
[1]
  outcome: inactive
[2]
  outcome: inactive

## CC(C)[C@H](C(=O)O[C@H](C#N)c1cccc(Oc2ccccc2)c1)c1ccc(Cl)cc1
[1]
  AC50: 80.5 µM (active)
[3]
  AC50: 74.2 µM (active)
[2]
  outcome: inactive
[4]
  AC50: 1.53 µM (active)

## CCc1cccc(C)c1N(C(=O)CCl)C(C)COC (configuration not stated)
[2]
  outcome: inactive
[4]
  outcome: inactive

## CN(C)C(=O)Nc1cccc(C(F)(F)F)c1
[1]
  outcome: inactive
[3]
  outcome: inactive
[2]
  outcome: inactive
[4]
  outcome: inactive

## O=[N+]([O-])c1cc(C(F)(F)F)c(Cl)c([N+](=O)[O-])c1Nc1ncc(C(F)(F)F)cc1Cl
[1]
  AC50: 16.4 µM (active)
[3]
  AC50: 15.2 µM (active)
[4]
  AC50: 45.7 µM (active)
[5]
  outcome: inactive
[6]
  outcome: inactive
[7]
  outcome: inactive
[8]
  outcome: inactive

## CCC(=NOC/C=C/Cl)C1=C(O)CC(C2CCOCC2)CC1=O (configuration not stated)
[1]
  outcome: inactive
[4]
  outcome: inactive

## CCNc1nc(Cl)nc(NC(C)(C)C#N)n1
[1]
  outcome: inactive
[2]
  outcome: inactive
[4]
  outcome: inactive

## CCCCN(CC)c1c([N+](=O)[O-])cc(C(F)(F)F)cc1[N+](=O)[O-]
[2]
  outcome: inactive
[4]
  outcome: inactive

## CCOP(=S)(OCC)Oc1cc(C)nc(C(C)C)n1
[1]
  AC50: 73.3 µM (active)
[3]
  AC50: 75.2 µM (active)
[2]
  outcome: inactive
[4]
  outcome: inactive

## C=C(C)[C@H]1Cc2c(ccc3c2O[C@@H]2COc4cc(OC)c(OC)cc4[C@@H]2C3=O)O1
[1]
  AC50: 0.279 µM (active)
[3]
  AC50: 0.333 µM (active)
[4]
  AC50: 0.193 µM (active)

## N#CSCSC#N
[1]
  AC50: 7.75 µM (active)
[3]
  AC50: 14.2 µM (active)
[4]
  AC50: 17.9 µM (active)

## CCOP(=S)(OCC)SCCSCC
[1]
  AC50: 31.1 µM (active)
[3]
  AC50: 34.3 µM (active)
[4]
  outcome: inactive

## CC(COc1ccc(Oc2ccccc2)cc1)Oc1ccccn1 (configuration not stated)
[1]
  AC50: 0.0124 µM (active)
[2]
  outcome: inactive
[4]
  outcome: inactive
